ADAM17 inh = inhibitors of human ADAM17; P78536; recombinant ADAM17, EDANS/DABCYL FRET peptide cleavage; inhibition, % at 6.95 µM; actives 0.83% (n = 370,000);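 active = inhibition above the mean of compounds lying between control limits plus 3 SD, set per campaign, cut at about 8.5% in these data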;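 also: 0% = DMSO-only wells as the low control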
Target sequence (P78536 215-824 limits assumed): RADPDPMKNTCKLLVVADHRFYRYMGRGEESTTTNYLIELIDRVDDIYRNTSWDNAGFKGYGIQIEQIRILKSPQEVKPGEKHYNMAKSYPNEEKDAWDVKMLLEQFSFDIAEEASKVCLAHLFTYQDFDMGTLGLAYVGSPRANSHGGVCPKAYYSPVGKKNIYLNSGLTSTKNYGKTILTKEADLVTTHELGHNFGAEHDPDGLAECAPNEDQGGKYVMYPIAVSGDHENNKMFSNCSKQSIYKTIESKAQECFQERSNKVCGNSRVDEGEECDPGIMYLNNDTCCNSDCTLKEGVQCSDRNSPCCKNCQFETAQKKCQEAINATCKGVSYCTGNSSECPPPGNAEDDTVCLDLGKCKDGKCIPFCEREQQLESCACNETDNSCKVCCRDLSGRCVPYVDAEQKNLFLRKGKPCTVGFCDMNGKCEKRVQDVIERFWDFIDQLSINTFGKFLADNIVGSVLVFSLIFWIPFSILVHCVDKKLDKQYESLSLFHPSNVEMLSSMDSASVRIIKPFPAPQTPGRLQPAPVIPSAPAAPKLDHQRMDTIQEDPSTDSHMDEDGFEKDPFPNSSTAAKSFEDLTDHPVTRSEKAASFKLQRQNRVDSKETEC
proKLK7 act = activators of human kallikrein-7 zymogen | P49862 | purified proKLK7, EDANS-DABCYL substrate fluorescence; 100% is mature enzyme control, 0% vehicle | actives 0.9% (n = 370,000) | activation, % at 7 µM;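 active = activation above the mean of all tested compounds plus 3 SD, computed per campaign excluding outliers beyond control limits, cut at about 13% in these data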
NPR1 activator = GC-A (human) enzyme activation; actives 0.14% (n = 370,000); HEK293 GC-A cells, cGMP TR-FRET, EC30 ANP; 0% at EC30 ANP, 100% saturating ANP; activation, % at 10 µM; AID 1671463; in the data active = activation above about 40%
ADAM10 inh = inhibitors of human ADAM10 | O14672 | recombinant ADAM10, EDANS/DABCYL FRET peptide cleavage, 3 h | inhibition, % at 7 µM | actives 0.62% (n = 370,000);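 active = inhibition above a per-campaign cutoff equal to the mean of compounds falling between control-based bounds plus 3 SD, cut at about 20% in these data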;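 also: 0% = DMSO wells while the 100% control is not disclosed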
GC-B act = GC-B (human) receptor activation | P20594 | actives 0.11% (n = 370,000) | activation, % at 10 µM | HEK293-GC-B cells, CNP EC30, cGMP TR-FRET; 0% at EC30 CNP, 100% saturating CNP;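 active = activation at 10 µM reaching about 35% in either raw or pattern-adjusted values, limit read from the data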
KLK7 act conf = confirmation of human kallikrein-7 zymogen activators | shares compounds with proKLK7 act | purified proKLK7, EDANS-DABCYL substrate fluorescence; scaled: vehicle 0, mature enzyme 100 | activation, % at 7 µM | actives 68% (n = 3,200);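 active = activation, as change over the incubation, above the mean of all tested compounds plus 3 SD, cut at about 13% in these data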
EDANS-DABCYL int = optically interferes with EDANS-DABCYL signal, flagging KLK7 hits; EDANS-DABCYL substrate fluorescence interference, no enzyme, 4 h; solvent 0%, active enzyme control 100%; shares compounds with proKLK7 act; actives 80% (n = 3,200); activation, % at 7 µM; AID 686952;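 active = activation above the all-compound mean plus 3 SD, ignoring values outside control-based bounds, cut at about 4.8% in these data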;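 also: value is the 4 h activation minus the activation read at time zero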
Active calls of the source: *. This is a sample that favours compounds with a hit; in the whole collection about 2.2% have one here.

Results for O=C(O)c1cc(-c2ccco2)nc2ccccc12 ?
ADAM17 inh: inactive; proKLK7 act: 20.7*; NPR1 activator: 2.4; ADAM10 inh: inactive; GC-B act: 3.8; KLK7 act conf: 16.2*; EDANS-DABCYL int: 16.0*

What do the screens show for `C[C@@H]1COc2cc(N3CCSCC3)ccc2S(=O)(=O)N1C`?
ADAM17 inh: -2.5; proKLK7 act: 0.1; NPR1 activator: 0.7; ADAM10 inh: -2.4; GC-B act: 1.6

What do the screens show for `COc1cc(/C=C/C(=O)OCC(=O)Nc2ccc3c(c2)OCCO3)ccc1OCC#N`?
ADAM17 inh: -21.7; proKLK7 act: 38.3*; NPR1 activator: -3.9; ADAM10 inh: -252.8; GC-B act: 0.9; KLK7 act conf: 128.1*; EDANS-DABCYL int: 110.1*

What do the screens show for `C=CCN1C(=O)[C@@H](CC(=O)NCc2ccc(C)o2)[C@]2(C(=O)OC)CCCCC=C12`?
ADAM17 inh: 1.5; proKLK7 act: 0.5; NPR1 activator: -1.3; ADAM10 inh: 2.5; GC-B act: -2.2

What do the screens show for `Cc1nc(NC2CCCC2)c2nnn(Cc3ccccc3)c2n1`?
ADAM17 inh: 1.2; proKLK7 act: -0.2; NPR1 activator: 2.9; ADAM10 inh: 8.9; GC-B act: -0.4

Results for COC(=O)[C@]12C[C@H](CC(=O)NCCCCc3ccccc3)C(=O)N(Cc3ccc(Cl)cc3Cl)C1=C[C@H](COCc1ccccc1)O[C@@H]2C ?
ADAM17 inh: 1.7; proKLK7 act: -0.5; NPR1 activator: -2.6; ADAM10 inh: 7.5; GC-B act: 3.0

How did N#Cc1ccc(-c2ccc(OCC(=O)Nc3cccnc3)cc2)cc1 do in these assays?
ADAM17 inh: -9.4; proKLK7 act: 18.0*; NPR1 activator: 8.9; ADAM10 inh: -14.7; GC-B act: -1.4; KLK7 act conf: -0.6; EDANS-DABCYL int: -0.9

Results for COC(=O)[C@]12C[C@H](CC(=O)N3CCCCC3)C(=O)N(Cc3ccc(Cl)cc3Cl)C1=C[C@H](C(C)C)O[C@@H]2C1CC1 ?
ADAM17 inh: -1.2; proKLK7 act: 0.6; NPR1 activator: -21.6; ADAM10 inh: 2.0; GC-B act: -17.0

How did CCOC(=O)C1CCN(c2cc3c(cc2NC(=O)c2cc(OC)ccc2Br)n(C)c(=O)n3C)CC1 do in these assays?
ADAM17 inh: -18.8; proKLK7 act: 19.5*; NPR1 activator: 5.7; ADAM10 inh: -69.6; GC-B act: 5.9; KLK7 act conf: 24.8*; EDANS-DABCYL int: 30.5*

What do the screens show for `COc1ccc(-c2coc3cc(OC(C)=O)c(OC)cc3c2=O)cc1`?
ADAM17 inh: -83.2; proKLK7 act: 42.9*; NPR1 activator: 3.2; ADAM10 inh: -332.6; GC-B act: 2.3; KLK7 act conf: 153.5*; EDANS-DABCYL int: 110.6*

How did C=CCNC(=S)NNC(=O)c1cccn(Cc2ccc(Cl)c(Cl)c2)c1=O do in these assays?
ADAM17 inh: -56.2; proKLK7 act: 21.5*; NPR1 activator: -6.7; ADAM10 inh: -435.7; GC-B act: 2.8; KLK7 act conf: 33.2*; EDANS-DABCYL int: 35.6*

How did O=C(Nc1nc2ncccn2c1-c1ccc(F)c(F)c1)c1ccc(F)cc1 do in these assays?
ADAM17 inh: -80.7; proKLK7 act: 10.0; NPR1 activator: 5.3; ADAM10 inh: -260.1; GC-B act: -8.5

Results for COc1ccc(C=NNc2nc3ccccc3s2)cc1 ?
ADAM17 inh: 1.1; proKLK7 act: -3.1; NPR1 activator: -5.5; ADAM10 inh: -12.2; GC-B act: -11.3

Results for Cc1nn2c3ccccc3n(CCN3CCCCC3)c2nc1=O ?
ADAM17 inh: -82.8; proKLK7 act: 55.3*; NPR1 activator: 1.5; ADAM10 inh: -275.3; GC-B act: 5.7; KLK7 act conf: 8.2; EDANS-DABCYL int: 11.8*

What do the screens show for `COc1cccc(C(=O)/C=C/c2ccc(OCC#N)c(OC)c2)c1`?
ADAM17 inh: 0.8; proKLK7 act: -1.4; NPR1 activator: -0.6; ADAM10 inh: 5.8; GC-B act: -6.6

Results for CCCc1cc(=O)oc2c(CN3CCN(C)CC3)c(O)c(Cl)cc12 ?
ADAM17 inh: inactive; proKLK7 act: 59.5*; NPR1 activator: 3.2; ADAM10 inh: inactive; GC-B act: -3.1; KLK7 act conf: 70.6*; EDANS-DABCYL int: 76.5*

Results for COC(=O)COc1ccc(Cl)cc1C1Nc2ccccc2C(=O)N1c1ccc(OC)cc1 (configuration not stated) ?
ADAM17 inh: -30.2; proKLK7 act: 0.0; ADAM10 inh: -89.8

How did Cc1ccccc1N1C(=O)CC(N(O)c2ccccc2)C1=O (configuration not stated) do in these assays?
ADAM17 inh: 4.3; proKLK7 act: 362.9*; NPR1 activator: 0.9; ADAM10 inh: -4.5; GC-B act: -2.4; KLK7 act conf: 316.9*; EDANS-DABCYL int: 330.3*

How did Cc1c(CCC(=O)NC2CC2)c(=O)oc2cc(O)ccc12 do in these assays?
ADAM17 inh: inactive; proKLK7 act: 85.5*; NPR1 activator: 4.7; ADAM10 inh: inactive; GC-B act: 6.9; KLK7 act conf: 62.3*; EDANS-DABCYL int: 73.3*

What do the screens show for `CCN(CC)C(=O)CC[C@@H]1CC[C@]2(CCCN(S(=O)(=O)c3ccccc3)C2)O1`?
ADAM17 inh: -0.8; proKLK7 act: 0.7; NPR1 activator: -8.3; ADAM10 inh: -0.8; GC-B act: -1.6

What do the screens show for `COc1ccc(S[C@]2(C(=O)N3CCOCC3)CC(=O)N(c3ccc(Cl)cc3)[C@@H]2c2ccc(OC)cc2)cc1`?
ADAM17 inh: 3.3; proKLK7 act: 0.3; NPR1 activator: -14.3; ADAM10 inh: 11.5; GC-B act: -13.2

What do the screens show for `CCCCN(C)C(=O)c1oc(=O)c2ccccc2c1-c1ccc(C)cc1`?
ADAM17 inh: -0.2; proKLK7 act: 0.4; NPR1 activator: -12.7; ADAM10 inh: -10.7; GC-B act: -8.6

Results for N#CC1C(=O)NC(c2ccccc2)=CC1c1ccccc1 (configuration not stated) ?
ADAM17 inh: -74.4; proKLK7 act: 123.6*; NPR1 activator: -0.9; ADAM10 inh: -245.7; GC-B act: -2.5; KLK7 act conf: 109.5*; EDANS-DABCYL int: 102.9*

Results for COC(=O)c1cc2occc2n1CC(=O)Nc1cc(OC)cc(OC)c1 ?
ADAM17 inh: -0.5; proKLK7 act: 0.6; NPR1 activator: -39.7; ADAM10 inh: -0.3; GC-B act: -18.7

What do the screens show for `N=c1oc2cc(O)ccc2cc1C(=O)Nc1nc2ccccc2s1`?
ADAM17 inh: inactive; proKLK7 act: 55.2*; NPR1 activator: 6.0; ADAM10 inh: inactive; GC-B act: -1.8; KLK7 act conf: 67.1*; EDANS-DABCYL int: 72.9*
